Experimental data as given in ChEMBL document CHEMBL1201862, “PubChem BioAssay data set” (2004).
Among all 56,000 sequences or so, about 2,900 (5.2%) were called active. Rule as the data show it: active = GI50 up to about 1.1 µM and inactive = higher. The list is a sample of the results. Potency and affinity values are given separately.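 Growth conditions: 96-well plates. Treatment: test compound, 48 hours, 5 concentrations. Analysis: linear interpolation between bracketing concentrations; unreached endpoints set to highest concentration. Here, GI50 denotes the concentration required for 50% inhibition of growth.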

System: SK-OV-3
Assay: NCI tumour cell line growth inhibition, 48 h

Substance	GI50 [µM]
[Bis(aminomethyl)tetramethylenesilane]tetrachloropaltinum(IV), CHEMBL2146189	6.97
cis-Bis[[(trimethylsilyl)methyl]amino]tetrachloroplatinum(IV), CHEMBL2146191	17.6
[Bis(aminomethyl)ethylmethylsilane]tetrachloroplatinum(IV), CHEMBL2146192	13.1
CISPLATIN, CHEMBL11359	5.35
[Bis(aminomethyl)dimethylsilane]dichloroplatinum (II), CHEMBL2146201	> 100
mu-(1,7-nanodiamine-N,N')bis-(cis-aminedichloroplatimum (II)), CHEMBL2146215	64.9
[Bis(aminomethyl)pentamethylenesilane]tetrachloropaltinum(IV), CHEMBL2146204	4.5
[Bis(aminomethyl)dimethylsilane]tetrachloroplatinum(IV), CHEMBL2146190	12.8
[Bis(aminomethyl)pentamethylenesilane]dichloropaltinum(II), CHEMBL2146202	5.12
[Bis(aminomethyl)diethylsilane]tetrachloroplatinum(IV), CHEMBL2146203	1.69
[Bis(aminomethyl)tetramethylenesilane]dichloropaltinum(II), CHEMBL2146205	26.2
